Assay outcomes (PubChem)
SIRT5 block – SIRT5 desuccinylase inhibitors, primary screen, biochemical, fluorescence imaging, single point, set 5; NAD-dependent protein deacylase sirtuin-5, mitochondrial (Homo sapiens), Q9NXA8; Purified SirT5, succinyl-peptide AMC, trypsin-coupled fluorescence; inhibition, % at 15 µM; hit rate 1.1% among 330,000; AID 652115, 2013; in the data active = inhibition above about 15%
PDI inh – inhibitors of human PDI, primary screen, biochemical, turbidity, single point, plate reader. hit rate 0.052% among 350,000. inhibition, % at 10 µM. Protein disulfide-isomerase (Homo sapiens), P07237. AID 588391, 2011. PDI insulin aggregation turbidity, A650, 90 min;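 active = mean inhibition across replicates of 30% or more, whatever share of single replicates reach that level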
ERp5 block – inhibitors of ERp5-driven insulin aggregation, primary screen, biochemical, turbidity, absorbance 650 nm, single point; Protein disulfide-isomerase A6 (Homo sapiens), Q15084; 90 min; inhibition, % at 9.99 µM; hit rate 0.05% among 350,000; AID 651711, 2012;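 active = mean replicate inhibition above about 25%, with every replicate also reaching it, limit read from the data, passing the limit was not always enough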
ERAP1 inh – human ERAP1 aminopeptidase inhibitors, primary screen, biochemical, single point, plate reader. Endoplasmic reticulum aminopeptidase 1 (Homo sapiens), Q9NZ08. recombinant ERAP1, Leu-AMC fluorescence, 60 min. inhibition, % at 10.7 µM. hit rate 0.15% among 340,000;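 active = mean replicate inhibition of at least 30%, or all replicates individually reaching that 30% level; inactive = mean below 30% and not every replicate reaching it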;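 note: 0% = neutral control wells and 100% = L-leucinethiol positive control wells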
HDAC3 inh – HDAC3 deacetylase inhibitors, primary screen, biochemical, fluorescence, cell-free homogeneous; inhibition, % at 8.3 µM; hit rate 0.15% among 320,000; Histone deacetylase 3 (Homo sapiens), O15379; recombinant HDAC3, fluorogenic peptide/trypsin coupled; in the data active = inhibition above about 26%, passing the limit was not always enough
Target sequence (O15379 whole entry, looked up): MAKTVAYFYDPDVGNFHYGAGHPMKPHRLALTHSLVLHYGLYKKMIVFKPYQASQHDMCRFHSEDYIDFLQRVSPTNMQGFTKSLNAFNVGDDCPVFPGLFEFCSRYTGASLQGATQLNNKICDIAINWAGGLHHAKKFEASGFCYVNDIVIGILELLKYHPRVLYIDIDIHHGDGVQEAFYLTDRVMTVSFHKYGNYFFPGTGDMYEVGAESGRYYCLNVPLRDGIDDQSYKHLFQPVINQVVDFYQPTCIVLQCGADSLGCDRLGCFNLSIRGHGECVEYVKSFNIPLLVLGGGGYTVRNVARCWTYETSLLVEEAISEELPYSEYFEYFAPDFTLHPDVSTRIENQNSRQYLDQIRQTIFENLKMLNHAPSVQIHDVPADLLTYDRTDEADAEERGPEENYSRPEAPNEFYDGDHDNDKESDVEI
An asterisk follows results filed as active. The full list was thinned out, with hits kept by preference.

What do the screens show for `CN(c1ccccc1)c1nc(N)c(C#N)c(CC#N)c1C#N`?
PDI inh: -5; HDAC3 inh: 11

What do the screens show for `Oc1cc(O)c2c(c1)O[C@H](c1ccc(O)c(O)c1)[C@@H](O)C2`?
SIRT5 block: -2; PDI inh: -2; ERp5 block: -1; ERAP1 inh: -3; HDAC3 inh: -6

Results for Cn1c(=O)n(C)c2cc(/C=N/N=C3/NC(=O)C(CC(=O)O)S3)ccc21 (stereo not drawn) ?
SIRT5 block: 19*; PDI inh: 5; ERp5 block: 0; ERAP1 inh: -6; HDAC3 inh: 5

How did CC[C@]1(c2ccccc2)C(=O)N(C(=O)OC)N1C(=O)OC do in these assays?
SIRT5 block: -3; PDI inh: 2; ERp5 block: 0; ERAP1 inh: 1; HDAC3 inh: 44*

Results for Cc1ccc(S(=O)(=O)Nc2ccc3c(c2)C(=O)N([C@@H](C)CO)C[C@@H](C)[C@H](CN(C)S(=O)(=O)c2ccccc2)OCCCC[C@@H](C)O3)cc1 ?
SIRT5 block: 9; ERp5 block: 1; ERAP1 inh: 0

How did CCOc1ccccc1C(=O)NC(C(=O)N(C)c1c(N)n(Cc2ccccc2)c(=O)[nH]c1=O)C(C)C (stereo not drawn) do in these assays?
SIRT5 block: 17*; PDI inh: -6; ERp5 block: 3; ERAP1 inh: -3

Results for O=C(NCC(c1ccco1)N1CCN(c2ccccc2F)CC1)C1CCCCC1 (stereo not drawn) ?
SIRT5 block: 20*; PDI inh: 6; ERp5 block: -5; ERAP1 inh: 2; HDAC3 inh: 4

What do the screens show for `O=C1NCCC12C(=O)Nc1ccccc12` (stereo not drawn)?
ERp5 block: 10; ERAP1 inh: 5; HDAC3 inh: 2

How did CCOC(=O)CSc1n[nH]c(NC(=O)c2ccc(F)cc2)n1 do in these assays?
PDI inh: -1; HDAC3 inh: 50*

How did COCCNC(=O)C[C@@H]1CC[C@H]2[C@@H](COc3ccc(NC(=O)C4CCCC4)cc3C(=O)N2C)O1 do in these assays?
SIRT5 block: 5; ERp5 block: -5; ERAP1 inh: -4

How did O=C(C[C@@H]1C=C[C@H](NC(=O)CN2CCOCC2)[C@H](CO)O1)NC1CCCCC1 do in these assays?
SIRT5 block: 18*; ERp5 block: -8; ERAP1 inh: -1

Results for Cc1ccc(Nc2nc(N/N=C/c3c[nH]c4ccccc34)nc(N3CCOCC3)n2)cc1 ?
SIRT5 block: -6; PDI inh: -3; ERp5 block: -2; ERAP1 inh: 2; HDAC3 inh: 26*

Results for O=C(C[C@H]1C[C@H]2c3cc(NC(=O)C4CCOCC4)ccc3O[C@H]2[C@H](CO)O1)NCCN1CCCCC1 ?
SIRT5 block: -2; ERp5 block: 0; ERAP1 inh: 5

How did O=C1c2ccccc2C(c2nnnn2Cc2ccccc2)N1Cc1ccco1 (stereo not drawn) do in these assays?
SIRT5 block: 15*; ERp5 block: 1

What do the screens show for `COc1ccc(NC(=O)Nc2ccc3c(c2)C(=O)N([C@H](C)CO)C[C@H](C)[C@@H](CN(C)S(=O)(=O)c2ccc(F)cc2)OCCCC[C@H](C)O3)cc1`?
SIRT5 block: 10; ERp5 block: 2; ERAP1 inh: 4

Results for Nc1ccc2nc(-c3cccc(-c4nc5ccc(N)cc5[nH]4)c3)[nH]c2c1 ?
SIRT5 block: 17*; PDI inh: -5; ERp5 block: -1; ERAP1 inh: 0; HDAC3 inh: -8

How did CN(C)C(=O)C[C@H]1C[C@@H]2c3cc(NS(C)(=O)=O)ccc3O[C@@H]2[C@H](CO)O1 do in these assays?
SIRT5 block: 1; ERp5 block: 15; ERAP1 inh: -1

Results for C[C@@H]1CN([C@@H](C)CO)C(=O)c2cc(C#CC3CCCCC3)cnc2O[C@@H]1CN(C)C(=O)Nc1ccccc1 ?
SIRT5 block: 16*; ERp5 block: -1

How did CCNC(=O)C[C@H]1C=C[C@@H](NS(=O)(=O)c2ccc(F)cc2)[C@H](CO)O1 do in these assays?
SIRT5 block: 0; ERp5 block: 5; ERAP1 inh: 1

Results for C=CC[N+](C)(C)CCCNC(=O)/C=N/O ?
SIRT5 block: 1; PDI inh: -14; ERp5 block: -8; ERAP1 inh: 69*; HDAC3 inh: 1

What do the screens show for `C[C@H](CO)N1C[C@H](C)[C@H](CN(C)S(=O)(=O)c2cccs2)OCc2ccccc2-c2ccccc2C1=O`?
SIRT5 block: 6; ERp5 block: 2; ERAP1 inh: 3

How did Cc1ccc(NC(=O)COC(=O)c2cc(Cl)ccc2[N+](=O)[O-])cc1 do in these assays?
SIRT5 block: 2; PDI inh: -4; ERp5 block: 5; ERAP1 inh: 1; HDAC3 inh: 0

What do the screens show for `Cc1noc(C)c1S(=O)(=O)N(C)C[C@H]1Oc2ccc(N(C)C)cc2CC(=O)N([C@H](C)CO)C[C@H]1C`?
SIRT5 block: -2; ERp5 block: 1

Results for CC[C@]12c3[nH]c4ccccc4c3CCN1C(=O)C(CC(=O)NC/C=C(\C)CCC=C(C)C)C[C@@H]2C(=O)N1CCN(C(=O)c2ccco2)CC1 (stereo partly drawn) ?
SIRT5 block: 16*; PDI inh: 25; ERp5 block: 0; ERAP1 inh: 10; HDAC3 inh: 16

What do the screens show for `O=c1[nH][nH]c(=S)n1C1CCCCC1`?
HDAC3 inh: 32*

How did Cc1ccc(C)c(N2CCN(C(=O)c3cccn4c(=O)c5sccc5nc34)CC2)c1 do in these assays?
SIRT5 block: 19*; PDI inh: -3; ERp5 block: 7; ERAP1 inh: 10; HDAC3 inh: 0

How did CC(C)(C)c1cc(NCCCn2ccnc2)n2ncc(-c3ccccc3)c2n1 do in these assays?
SIRT5 block: -2; PDI inh: -5; ERp5 block: 2; ERAP1 inh: 5; HDAC3 inh: -5

What do the screens show for `CN(C)CC(=O)N[C@@H]1CC[C@H](CCn2cc(C3CCCC3)nn2)O[C@@H]1CO`?
SIRT5 block: 0; ERp5 block: -1; ERAP1 inh: -2

Results for CO[C@H](CN(C)S(=O)(=O)c1cccc(Cl)c1)[C@H](C)CN([C@@H](C)CO)S(=O)(=O)c1ccc(Cl)cc1 ?
SIRT5 block: 1; ERp5 block: -4; ERAP1 inh: -3

What do the screens show for `CCOc1ccc(N(CC(=O)Nc2ccc(C)c(F)c2)C2=NC3CS(=O)(=O)CC3S2)cc1` (stereo not drawn)?
SIRT5 block: 15*; PDI inh: 5; ERp5 block: -6; ERAP1 inh: 5; HDAC3 inh: -2

Results for COc1ccc(CN(C)C[C@H]2Oc3c(NC(=O)c4ccc(-c5nccs5)cc4)cccc3C(=O)N([C@@H](C)CO)C[C@@H]2C)cc1 ?
SIRT5 block: 24*; ERp5 block: 5; ERAP1 inh: 1

How did CCOc1cc(/C=N/NC(=O)CNc2cccc(C)c2)ccc1OC(=O)c1ccccc1 do in these assays?
SIRT5 block: 2; PDI inh: 0; ERp5 block: -5; ERAP1 inh: 2; HDAC3 inh: 18
